Results on 14 compounds are retold here after PubChem BioAssay.

Structures are written as SMILES. Calls of active or inactive are those of the source.

The test system of test [1] is Plasmodium falciparum Sir2 (PF13_0152, Sir2A). The test can be described thus: Plasmodium falciparum Sir2A binding compounds – biochemical, small-molecule microarray, 635 nm fluorescence, primary screen (AID 1098).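 Note: score merges spot fluorescence intensity with its signal-to-noise ratio.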 The note with it: fluorescence 635 nm, higher = more signal.
Test [2] can be described thus: probe aDKK1 binding to arrayed compounds – biochemical, biotinylated probe, 635/667 nm fluorescence, primary screen (AID 1099).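 Note: score merges 667nm spot fluorescence with signal to noise across triplicate slides; reference of the scale not given here.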 Particulars: small-molecule microarray, higher = more signal.
Test [3] is described as follows: probe aCHRDL2 binding to arrayed compounds – biochemical, biotinylated probe, 635/667 nm fluorescence, primary screen (AID 1100). Particulars: small-molecule microarray, higher = more signal.
Test [4] can be described thus: change in splice reporter luminescence, either direction, cell-based, HEK293, spliceosome inhibition project, primary screen (AID 1101).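 Note: HEK293 cells carrying a splicing-competent luciferase reporter gene; test concentration not given here.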 The note with it: HEK293 splicing luciferase reporter, 24 h, higher = more signal, called active from +8 up or from −8 down. In general terms: A reporter such as luciferase makes a cellular process visible.
Test [5] has as its target Fibroblast growth factor 10 (Homo sapiens) (UniProt O15520). The test can be described thus: compounds binding fibroblast growth factor 10 – biochemical, small-molecule microarray, 635 nm fluorescence, primary screen (AID 1102). The note with it: FGF10 binding, fluorescence 635 nm, higher = more signal.
Test [6] deals with glycogen synthase kinase-3 (GSK3A per assay name; protocol says GSK3B). In words: compounds binding glycogen synthase kinase-3 – biochemical, small-molecule microarray, 635 nm fluorescence, GSK3A, primary screen (AID 1103). Note: the record names both GSK3A and GSK3B. The note with it: fluorescence 635 nm, higher = more signal.
In test [7] the target is Epidermal growth factor receptor (Homo sapiens) (UniProt P00533). The test can be described thus: compounds binding epidermal growth factor receptor – biochemical, small-molecule microarray, 635 nm fluorescence, primary screen (AID 1104).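 Note: score merges 667 nm emission intensity with spot signal to noise over triplicate slides.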 Particulars: EGFR binding, higher = more signal.
Epidermal growth factor receptor (Homo sapiens), sequence (P00533 whole entry, looked up): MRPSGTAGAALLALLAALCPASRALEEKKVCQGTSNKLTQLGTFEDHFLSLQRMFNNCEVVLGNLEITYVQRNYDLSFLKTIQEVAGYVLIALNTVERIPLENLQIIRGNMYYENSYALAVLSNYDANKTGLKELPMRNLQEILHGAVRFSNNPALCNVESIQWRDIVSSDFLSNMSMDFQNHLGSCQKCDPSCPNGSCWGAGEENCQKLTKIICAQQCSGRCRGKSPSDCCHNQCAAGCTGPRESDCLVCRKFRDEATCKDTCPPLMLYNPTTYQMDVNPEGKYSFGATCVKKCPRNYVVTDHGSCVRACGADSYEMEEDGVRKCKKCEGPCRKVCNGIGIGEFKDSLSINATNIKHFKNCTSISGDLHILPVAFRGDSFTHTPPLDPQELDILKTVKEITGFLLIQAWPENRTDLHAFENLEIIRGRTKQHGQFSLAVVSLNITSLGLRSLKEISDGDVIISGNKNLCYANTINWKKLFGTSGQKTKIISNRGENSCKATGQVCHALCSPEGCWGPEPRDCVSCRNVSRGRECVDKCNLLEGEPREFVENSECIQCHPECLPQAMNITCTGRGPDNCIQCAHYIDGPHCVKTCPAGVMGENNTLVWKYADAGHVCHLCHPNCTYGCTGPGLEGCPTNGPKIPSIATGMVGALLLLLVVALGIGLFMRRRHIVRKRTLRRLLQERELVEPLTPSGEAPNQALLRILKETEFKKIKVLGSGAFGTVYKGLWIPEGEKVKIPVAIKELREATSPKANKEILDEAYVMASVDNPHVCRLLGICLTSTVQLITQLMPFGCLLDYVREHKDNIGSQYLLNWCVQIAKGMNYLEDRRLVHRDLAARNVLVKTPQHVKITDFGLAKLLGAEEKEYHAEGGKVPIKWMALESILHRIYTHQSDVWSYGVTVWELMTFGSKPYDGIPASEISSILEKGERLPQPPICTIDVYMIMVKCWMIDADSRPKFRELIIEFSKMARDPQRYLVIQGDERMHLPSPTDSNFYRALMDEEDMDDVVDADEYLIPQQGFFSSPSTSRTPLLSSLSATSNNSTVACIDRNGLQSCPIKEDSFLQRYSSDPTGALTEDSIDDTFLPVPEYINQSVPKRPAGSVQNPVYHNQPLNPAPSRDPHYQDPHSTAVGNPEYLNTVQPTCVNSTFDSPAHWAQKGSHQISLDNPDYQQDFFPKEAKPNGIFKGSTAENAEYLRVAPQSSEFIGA
Test [8] has as its target Follistatin-related protein 3 (Homo sapiens) (UniProt O95633). In words: compounds binding follistatin-related protein 3 – biochemical, small-molecule microarray, 635 nm fluorescence, primary screen (AID 1105).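 Note: score merges emission near 667 nm and signal to noise per printed spot across three slides.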 The note with it: FSTL3 binding, higher = more signal.
The target of test [9] is Dickkopf-related protein 1 (Homo sapiens) (UniProt O94907). In words: small molecules binding DKK1 protein – biochemical, small-molecule microarray, 635 nm fluorescence scan, primary screen (AID 1106).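 Note: score merges emission near 667 nm with signal to noise over three replicate slides.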 Particulars: higher = more signal.
Dickkopf-related protein 1 (Homo sapiens), sequence (O94907 whole entry, looked up): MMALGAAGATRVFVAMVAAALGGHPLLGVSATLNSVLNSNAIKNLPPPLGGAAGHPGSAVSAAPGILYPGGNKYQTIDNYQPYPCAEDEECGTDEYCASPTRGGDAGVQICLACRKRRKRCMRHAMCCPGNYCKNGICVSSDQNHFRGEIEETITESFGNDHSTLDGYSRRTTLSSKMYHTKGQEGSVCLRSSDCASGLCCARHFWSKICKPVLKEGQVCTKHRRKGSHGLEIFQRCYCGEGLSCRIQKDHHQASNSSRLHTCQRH
Test [10] deals with Inhibin beta A chain (activin A). In words: small molecules binding activin A – biochemical, small-molecule microarray, 635 nm fluorescence scan, primary screen (AID 1107).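 Note: mouse activin A protein probed at 4.33 µg/mL on printed slides; score merges bound-protein fluorescence near 667 nm with spot signal-to-noise.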 Particulars: INHBA, higher = more signal.

Follistatin-related protein 3 (Homo sapiens), sequence (O95633 whole entry, looked up): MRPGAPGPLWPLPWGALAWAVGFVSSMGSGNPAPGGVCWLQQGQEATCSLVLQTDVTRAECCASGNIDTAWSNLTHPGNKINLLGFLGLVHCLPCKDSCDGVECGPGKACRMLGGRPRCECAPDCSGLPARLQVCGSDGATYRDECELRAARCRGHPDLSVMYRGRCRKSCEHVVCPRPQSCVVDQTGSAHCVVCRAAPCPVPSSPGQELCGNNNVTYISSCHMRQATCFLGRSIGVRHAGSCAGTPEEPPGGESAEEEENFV
Fibroblast growth factor 10 (Homo sapiens), sequence (O15520 whole entry, looked up): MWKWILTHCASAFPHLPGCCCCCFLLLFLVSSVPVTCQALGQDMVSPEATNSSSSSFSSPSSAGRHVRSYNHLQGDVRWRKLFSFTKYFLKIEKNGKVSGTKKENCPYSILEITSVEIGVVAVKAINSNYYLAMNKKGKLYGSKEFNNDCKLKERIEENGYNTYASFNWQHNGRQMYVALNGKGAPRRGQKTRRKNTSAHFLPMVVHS

`COc1ccc(C#Cc2ccc3c(c2)[C@]2(C(=O)N3)[C@H](C(=O)NC[C@H](O)c3ccccc3)[C@H]3C(=O)O[C@H](c4ccccc4)[C@H](c4ccccc4)N3[C@@H]2c2ccc(OCCO)cc2)cc1`: the composite z-score in test [1] was 1.33; in [2] it was 0.0324; in [3], 0.236; in [5], 1.25; in test [6], 1.28; in [7], 0.487. Besides, the figures for the composite z-score in test [8], in test [9] and in test [10] were 1.26, 0.31 and 0.123, respectively. Further, in [4], the z-score is -1.46 (inactive).
As to `O=C/C=C/c1ccc(Cl)cc1`, the composite z-score in test [1] is -0.34; in [2], -0.235; in test [3] it was 0.0073; in test [5] it was -0.513; in [6] it was -0.966; in test [7], -0.301. The composite z-score in test [8] worked out at 0.0697; in test [9] it was 0.0956; in test [10] it was 0.934. In addition, in test [4], the z-score was -1.05 (inactive).
`C=C[C@H](C)[C@@H](O)c1ccc(O)c2ccccc12`: the composite z-score is 1.43 in test [1]; -0.302 in [2]; -0.0488 in [3]; -0.152 in test [5]; -0.61 in test [6]; -0.775 in test [7]. The composite z-score in [8] is -0.189; in test [9], 0.0078; in [10] it was 1.28. Moreover, the z-score in test [4] is -0.0352 (inactive).
In the case of `COc1ccc(CCNC(=O)[C@@H]2c3ccccc3C(=O)N(Cc3ccc(OC(F)(F)F)cc3)[C@H]2c2ccc(CO)cc2)cc1`, the composite z-score in test [1] was 1.7; in [2], 0.0658; in test [3], 0.396; in [5], 0.719; in test [6], 0.965; in [7], -0.227. The composite z-score is 0.251 in test [8], -0.204 in test [9] and 0.258 in test [10]. In addition, the z-score in [4] was 0.0514 (inactive).
For the compound `O=C(CS)NCCCCCCNC(=O)[C@H]1C[C@H]2C(=O)NCC(=O)N2[C@H]1c1ccc(O)cc1`, the composite z-score in test [1] is 0.576; in test [2] it was -0.213; in test [3] it was 0.694; in test [5] it was -0.175; in test [6] it was -0.607; in [7], -0.606. Further, the composite z-score was -0.46 in test [8], 0.22 in test [9] and -0.58 in [10]. In addition, the z-score in test [4] was -0.295 (inactive).
Regarding `CN1C(=O)C2C(C1=O)C1C=C(CCCO)C2C(c2cccs2)N1C` (stereo not given), the composite z-score in test [1] is 1.78; in [2], -0.722; in test [3] it was -0.681; in test [5], 0.248; in test [6], -0.76; in test [7] it was -0.106. Moreover, the results for the composite z-score in test [8], in test [9] and in [10] were -0.473, -0.559 and 0.561, respectively. Also, the z-score in test [4] is -0.0035 (inactive).
Take `COCC(=C=CC[C@@H](O)c1ccc(CO)o1)CCO`: the composite z-score in [1] is 0.772; in [2], -0.239; in [3] it was -0.181; in test [5] it was 1.26; in test [6], 0.0348; in test [7], 0.614. Moreover, the composite z-score in [8] turned out to be 0.574; in test [9], 0.618; in [10] it was 0.839. Further, the z-score in test [4] was -2.32 (inactive).
Turning to `CC(C)N1C(=O)C[C@@](C(=O)NCc2ccccc2)(c2ccc([N+](=O)[O-])cc2)[C@H]1c1ccc(CO)cc1`, the composite z-score in [1] was 0.142; in test [2] it was -0.0752; in [3], 0.934; in [5] it was 0.484; in test [6], 0.321; in test [7], -0.786. In addition, the figures for the composite z-score in test [8], in test [9] and in test [10] were -0.17, -0.0781 and 0.0614, respectively. Moreover, the z-score in test [4] is 0.0798 (inactive).
Turning to `COC(=O)[C@@]1(Cc2ccc(F)cc2)[C@H]2c3cc(C(=O)N(C)C)n(CCc4ccccn4)c3C[C@H]2CN1C(=O)c1ccccc1`, the composite z-score was determined as 0.219 in [1]; 0.849 in test [2]; 0.312 in [3]; 0.355 in test [5]; 1.36 in [6]; 0.472 in test [7]. In addition, the composite z-score worked out at 0.869 in test [8], 0.41 in test [9] and 0.403 in test [10]. The z-score in test [4] is -3.62 (inactive).
Turning to `C=CC(COC(C)=O)NS(=O)(=O)c1ccc(Br)cc1` (stereo not given), the composite z-score is 0.669 in test [1]; -0.461 in test [2]; -0.501 in test [3]; 0.632 in [5]; 0.903 in [6]; 0.642 in [7]. Moreover, the composite z-score in test [8] worked out at 1.01; in test [9], 0.684; in test [10], 0.12. Moreover, in test [4], the z-score was 0.217 (inactive).
On to `O=C1[C@]2(CO)C=C(Br)[C@@H](C[C@@H]2c2ccccc2)[C@@]12CO2`, for which the composite z-score was 0.628 in test [1]; 0.0144 in test [2]; 0.0065 in [3]; 0.208 in [5]; -0.626 in [6]; -0.135 in [7]. Further, the composite z-score in [8] was found to be 0.419; in test [9], 0.357; in [10] it was 0.263. Moreover, the z-score in test [4] was 0.359 (inactive).
With `COCCOC(=O)N1C(=O)[C@@]2(c3ccccc31)[C@H](C(=O)NC[C@H](O)c1ccccc1)[C@H]1C(=O)O[C@H](c3ccccc3)[C@H](c3ccccc3)N1[C@@H]2c1ccc(OCCO)cc1`, the composite z-score in [1] is 1.38; in test [2] it was 0.0185; in test [3], -0.131; in test [5], 1.08; in test [6] it was 1.27; in [7], 1.13. For the same compound, the results for the composite z-score in [8], in test [9] and in [10] were 1.51, 1.01 and 0.955, respectively. Further, the z-score in test [4] was -1.81 (inactive).
As for `O=C1N(CCS(=O)(=O)c2ccccc2)c2ccccc2C[C@@]12COC(c1ccc(OCCCO)cc1)=N2`, the composite z-score in [1] was found to be 1.51; in test [2], 0.957; in test [3] it was 1.12; in test [5], 0.805; in test [6] it was 1.32; in [7] it was 0.432. The composite z-score in [8] came out at 1.32; in test [9], 0.763; in [10], 1.18. Further, the z-score in test [4] is -0.651 (inactive).
For `C=C[C@@H](COC(C)=O)N(Cc1ccccc1[N+](=O)[O-])S(=O)(=O)c1ccc(Br)cc1`, the composite z-score in test [1] was 1.31; in [2], 0.278; in test [3], -0.0205; in test [5], 0.863; in [6] it was 1.16; in test [7], 1.2. For the same compound, the composite z-score was 1.39 in test [8], 1.82 in test [9] and 1.16 in test [10]. In addition, in [4], the z-score is -2.18 (inactive).
